FLuc counter: counter-screen for miR-21 project: firefly luciferase inhibitors or activators | P08659 | purified FLuc, Km substrates, luminescence inhibition | Potency, µM (doses to about 57.5 µM), without a hit: top-dose activity change, negative = inhibition, most hits filed as inhibitors | 360,000 compounds, 6.9% hits | AID 588342;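 note: plate controls were vehicle for no effect and reference inhibitor for full effect; nearly all actives have a fitted effect of over 55% in size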
Target sequence (P08659 whole entry, looked up): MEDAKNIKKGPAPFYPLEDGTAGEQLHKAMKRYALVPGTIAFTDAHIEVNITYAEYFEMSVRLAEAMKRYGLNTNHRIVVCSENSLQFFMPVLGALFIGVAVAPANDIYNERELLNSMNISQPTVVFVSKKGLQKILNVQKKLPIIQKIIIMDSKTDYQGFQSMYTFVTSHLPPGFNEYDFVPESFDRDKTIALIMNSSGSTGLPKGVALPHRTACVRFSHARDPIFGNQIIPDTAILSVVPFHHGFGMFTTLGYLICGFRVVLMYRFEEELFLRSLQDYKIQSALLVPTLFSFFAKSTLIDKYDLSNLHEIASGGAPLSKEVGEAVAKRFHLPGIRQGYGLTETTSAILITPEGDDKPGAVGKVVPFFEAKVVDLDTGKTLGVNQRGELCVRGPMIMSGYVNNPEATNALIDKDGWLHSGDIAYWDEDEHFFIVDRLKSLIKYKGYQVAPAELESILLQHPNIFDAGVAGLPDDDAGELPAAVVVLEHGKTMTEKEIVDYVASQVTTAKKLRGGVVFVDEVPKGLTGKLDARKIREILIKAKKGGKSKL
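Biochemical qHTS of compounds, final roughly 60 µM downward over six points, against 10 nM purified firefly luciferase using Km concentrations of substrates (10 uM D-luciferin, 10 uM ATP) in Tris acetate pH 7.5 buffer; luminescence output.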
NPC1 prom act: activates the NPC1 promoter | Huh7 NPC1 promoter luciferase reporter, 24 h | Potency, µM (titrated, usually from 9.22 µM), inactives show top-dose activation, usual class: activators | 320,000 compounds, 2.4% hits | AID 485313; note: % of control where 0% means no effect; nearly all actives have a fitted effect of over 60% in size
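Stably transfected Huh7 (NPC1 promoter→luciferase), 1500 cells/well in Opti-MEM + 10% FBS, 2 h settle, then compound 24 h at 37 °C. Luminescence after 10 min with Amplite reagent.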
Rab9 promoter act: activates the Rab9 promoter; Huh7 Rab9 promoter-luciferase reporter, luminescence, 24 h; Potency, µM (highest dose often 9.22 µM), inactives show at the highest dose activation, negative = inhibition, actives largely listed as activators; 320,000 compounds, 2.8% hits; note: % of control where 0% means no effect; nearly all actives have a fitted effect of over 60% in size
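Rab9 promoter-driven luciferase in stably transfected Huh7 cells; 1500 cells/well rested 2 h, exposed to compound in DMSO for 24 h at 37 °C, 5% CO2. Luminescence read 10 min after adding luciferase reagent at ambient temperature.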
SMN2 splice up: SMN2 splice variant enhancement. Potency, µM (top dose mostly 46.1 µM), inactives show top-dose activity change, positive = activation, actives largely listed as activators. AID 1458. HEK293 SMN2-luciferase splicing reporter, luminescence, 30-36 h. 210,000 compounds, 2.8% hits; note: % of control where 0% means no effect; nearly all actives have a fitted effect of over 55% in size
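HEK293 cells carry an SMN2 minigene-luciferase reporter in which exon 7 inclusion puts luciferase in frame. Cells were seeded at 2000 cells/well, attached for 10-12 hours, then exposed to compounds for 30-36 hours at 37C before ONE-Glo luminescence.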
ELG1 genotox: genotoxicity induction in ELG1-luciferase HEK293T cells. HEK293T ELG1-luciferase reporter, luminescence, 16 h. Potency, µM (series often up to 46 µM), without a hit: top-dose activity change, positive = activation, actives largely listed as activators. 330,000 compounds, 1.3% hits. AID 504466; note: % of control where 0% means no effect; nearly all actives have a fitted effect of over 60% in size
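HEK293T cells expressing luciferase-tagged ELG1 were treated with compound or DMSO for 16 hr at 37°C. Luciferase activity was then read after 30 min with ONE-Glo at room temperature; rising signal flags genetic stress.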
KinaseGlo FLuc: blocks Kinase-Glo luciferase, a counter-screen artifact | Q27757 | Kinase-Glo luciferase, ATP luminescence, 8 min | Potency, µM (titrated, usually from 38.3 µM), for the others: at the highest dose activity change, negative = inhibition, hits mostly inhibitors | 200,000 compounds, 0.28% hits | AID 1379; note: % is set by controls: 0 for no effect and ±100 for the full control effect; nearly all actives have a fitted effect of over 60% in size
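Compound is pinned into ATP-containing buffer (10 uM ATP, imidazole pH 7.2, 7 mM MgCl2). Kinase-Glo luciferase reagent is then added. Light output is recorded following an 8-min room-temperature incubation.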
* marks the source's active call; other numbers are inactive results; ? = inconclusive; . = no result given. Most compounds without a hit are left out; they make up all but 7.5% or so of the library. Calls come from the whole dose curve; as a rule, active = well fitted curve in the direction sought with a large enough effect; inconclusive = small, poorly fitted or top-dose-only effect, or another doubt; inactive = no such curve, though single readings can be large; an effect the other way counts as inactive or inconclusive. Potency is the fitted concentration of half-maximal effect.

SMILES	FLuc counter	NPC1 prom act	Rab9 promoter act	SMN2 splice up	ELG1 genotox	KinaseGlo FLuc
CC(C)c1c(C(=O)N/N=C/c2ccoc2)nnn1-c1nonc1N	?	0%	0%	.	3%	.
CCCCN(C(=O)CSc1n[nH]c(-c2ccc(C)cc2)n1)c1c(N)n(CCCC)c(=O)[nH]c1=O	8.5µM*	-1%	-3%	.	?	.
C/C(=N\Nc1nc2ccccc2[nH]1)c1ccc2c(c1)OCO2	27µM*	14%	15%	0%	-5%	-4%
Cc1ccc(C)c2nc3sc(C(=O)O)cc3cc12	24µM*	-6%	-1%	-18%	3%	-1%
CN(CCC1CCOCC1)C(=O)c1cc(COc2c(F)cccc2F)on1	-6%	-2%	14%	.	5%	.
COc1ccc(-n2c(-c3ccc(F)cc3)cn3c4c(=O)n(C)c(=O)n(C)c4nc23)cc1	-1%	.	.	7%	.	.
Cc1cc(N/N=C/c2cccc(F)c2)nc(NCc2ccccc2)n1	12µM*	1%	4%	.	-1%	.
Cc1ccc(O)c(N=Cc2cc(Cc3ccccc3)cc([N+](=O)[O-])c2O)c1	?	-4%	-2%	1%	-7%	-1%
Cc1ccc(-c2cc(C(=O)NN3CCOCC3)c3cc(Br)ccc3n2)o1	?	-4%	-5%	10%	-6%	-2%
COc1ccc(/C=C2/CCc3ccccc3C2=O)cc1CN1CCOCC1	9.5µM*	-1%	0%	-15%	18%	1%
CCOc1ccc(C(=O)Nc2cccc(OCc3cc(=O)n4cc(C)sc4n3)c2)cc1	2%	.	.	-4%	.	.
COc1cc(OC)c(NC(=O)Cn2cnc3c(nc4n3CCCCC4)c2=O)cc1Cl	5%	.	.	.	.	.
COc1ccc(-c2cc3nc(C)c(CCC(=O)NCc4ccccc4Cl)c(C)n3n2)c(OC)c1	-14%	.	.	-1%	.	.
COc1ccc(/C=C2\SC(=S)N(CC(=O)N3CCN(C)CC3)C2=O)cc1	11µM*	-3%	-6%	.	0%	.
CCOC(=O)c1cc2c(C)n(-c3ccc(OCC)cc3)c(C)c2ccc1=O	17µM*	1%	-4%	-32%	-9%	-1%
O=C(CCl)Nc1c(C(=O)Nc2ccc3c(c2)OCCO3)oc2ccccc12	?	4µM*	4µM*	.	?	.
O=C1C2C3C=CC(C4CC34)C2C(=O)N1c1cccc2ccccc12 (stereo not given)	6.7µM*	14%	10%	.	4%	.
O=C(O)Cc1sc(Nc2ccc(Cl)cc2)nc1-c1cccs1	13µM*	?	3.5µM*	14µM*	?	-7%
Cc1cccc(C(=O)NCC(c2ccco2)S(=O)(=O)c2cccs2)c1 (stereo not given)	-9%	.	.	.	.	.
Cc1ccc(SC[C@H](c2ccccc2)N2CCN(CCc3ccccc3)CCC2=O)cc1	27µM*	9%	-2%	.	-4%	.
COc1cc2oc(-c3ccc(O)cc3)cc(=O)c2c(O)c1OC	19µM*	24%	0%	.	?	.
O=C(O)c1ccc(Nc2nc3ccccc3c3nncn23)cc1	-19%	.	.	11%	.	.
O=C(c1cc2cc(Cl)ccc2o1)N1CCCC1	?	23%	20%	.	?	.
CCc1ccc(C(=O)NC2CCCCC2)s1	12µM*	2.5µM*	2.2µM*	13µM*	39%	-1%
COc1cc(Cl)c(C)cc1NC(=O)Cn1ncc2c([nH]c3ccccc32)c1=O	-4%	.	.	.	.	.
SMILES	FLuc counter	NPC1 prom act	Rab9 promoter act	SMN2 splice up	ELG1 genotox	KinaseGlo FLuc
CC(C)CC(=O)Nc1nc2c(s1)CC(C(C)(C)C)CC2 (stereo not given)	2%	.	.	.	.	.
Cc1cccc(N2CSC3=C(C#N)C(c4ccc(C)o4)CC(=O)N3C2)c1 (stereo not given)	17µM*	-3%	4%	6%	?	-8%
CCOc1ccccc1NC(=O)CN1C(=O)CC(c2ccc(OC)c(OC)c2)Sc2ccccc21 (stereo not given)	-20%	.	.	7%	.	.
Cc1ccc(C(=O)CSc2nnc3ccccn23)c(C)c1	2.7µM*	2µM*	0.79µM*	10µM*	4.6µM*	1%
O=C(N/N=C/c1ccc(Br)o1)c1ccc2c(c1)OCCO2	6µM*	3.2µM*	3.2µM*	11µM*	?	-6%
O=C(Nc1nncs1)C1COc2ccccc2O1 (stereo not given)	?	19%	3%	?	15%	-5%
O=C(Nc1nnc(-c2ccccc2Cl)o1)c1ccco1	6µM*	20%	-4%	?	?	-8%
O=c1[nH]cnc2sc(-c3ccccc3)cc12	15µM*	20%	?	16%	19%	-7%
COc1ccc(Cl)cc1NC(=O)c1c(C(=O)Nc2cccc(C)c2C)sc2nc(C)cc(=O)n12	1%	.	.	-4%	.	.
COc1ccc(-c2cc3nc4n(c(=O)c3s2)CCC4)cc1	0.6µM*	0.45µM*	0.5µM*	0.63µM*	0.13µM*	?
CCCn1c(-c2ccc(F)cc2)nc2c(NCCN(CC)CC)nc(C)nc21	.	.	.	-2%	.	-1%
Cn1c(CCNC(=O)c2ccco2)nc2cc(NC(=O)c3ccco3)ccc21	24µM*	?	?	11µM*	?	-4%
CCOc1ccccc1NC(=O)CSc1nc2c([nH]c3ccccc32)c(=O)n1-c1ccccc1	6%	.	.	.	.	.
Cc1ccc(C(=O)Nc2nc(=O)n(C(=O)c3ccccc3Cl)s2)cc1	5.4µM*	?	3.2µM*	?	?	-1%
Cc1nc(SCc2cccc(C(=O)O)c2)nc2c1CCCC2	8.5µM*	21%	3%	4.5µM*	-5%	-2%
COC(=O)c1ccccc1NC(=O)C1CCN(C(=O)N2CC(C)Oc3ccccc32)CC1 (stereo not given)	4.8µM*	.	.	.	.	.
CCCn1cc(S(=O)(=O)c2cc(C)ccc2C)c(=O)c2cc(F)c(N3CCCCCC3)cc21	-5%	.	.	.	.	.
O=C(Nc1cccc(-c2ccc(N3CCOCC3)nn2)c1)c1ccc(F)cc1F	1.1µM*	2.8µM*	2.8µM*	.	?	.
O=C(Nc1ccccc1)C(=O)Nc1ccc2c(c1)N(C(=O)C1CC1)CCC2	3.4µM*	1.1µM*	1.1µM*	.	1.6µM*	.
Cc1ccccc1C(=O)N/N=C/c1ccsc1C	11µM*	?	5.6µM*	16µM*	?	-8%
O=C(O)c1ccc(Nc2nc(-c3cccnc3)cs2)cc1O	12µM*	4%	4%	.	3%	.
Nc1ncnc2c1nc(Br)n2[C@@H]1O[C@H]2COP(=O)(O)O[C@@H]2[C@@H]1O	.	.	.	-17%	.	.
COC(=O)c1sccc1NC(=O)Nc1ccc(C)cc1C	-18%	5%	7%	.	10%	.
N#CCC(=O)Nc1ccc(C(=O)OCC(=O)N2CCN(C(=O)c3ccco3)CC2)cc1	.	.	.	.	1%	.
